AMA1 RON2 block – inhibitors of Plasmodium falciparum AMA1-RON2 interaction; hit rate 0.2% among 360,000; AlphaScreen AMA1-biotinylated RON2 peptide binding; Potency, µM (series often up to 58.2 µM), for the others: top-dose activity change, negative = inhibition, usual class: inhibitors; AID 720542;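 note: 0% = vehicle wells and -100% = peptide control; nearly all actives have a fitted effect of over 45% in size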
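AMA1 (3D7) with his tag at 25 nM final met compounds first, then biotinylated RON2 peptide at 25 nM; detection used donor plus acceptor beads, 10 µg/mL apiece, read by AlphaScreen after 30 min at room temperature.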
AmpC no deterg – AmpC beta-lactamase inhibition without detergent; P00811; AmpC nitrocefin hydrolysis, absorbance 480 nm, 0.0001% Triton; Potency, µM (series often up to 57.1 µM), for the others: top-dose activity change, negative = inhibition, most hits filed as inhibitors; hit rate 0.52% among 330,000;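 note: plate controls were no compound for no effect and no enzyme for full effect; nearly all actives have a fitted effect of over 20% in size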
Target sequence (P00811 whole entry, looked up): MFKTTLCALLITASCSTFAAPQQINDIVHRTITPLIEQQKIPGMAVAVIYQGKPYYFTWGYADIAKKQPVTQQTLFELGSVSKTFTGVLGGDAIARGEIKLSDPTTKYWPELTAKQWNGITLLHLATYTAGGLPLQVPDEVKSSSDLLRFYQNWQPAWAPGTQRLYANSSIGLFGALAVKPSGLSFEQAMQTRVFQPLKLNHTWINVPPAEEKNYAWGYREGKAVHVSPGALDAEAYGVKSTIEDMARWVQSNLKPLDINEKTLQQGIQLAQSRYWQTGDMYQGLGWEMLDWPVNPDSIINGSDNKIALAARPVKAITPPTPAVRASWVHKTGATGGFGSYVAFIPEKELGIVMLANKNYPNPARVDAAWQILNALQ
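20 mM phosphate pH 7.0 + 0.01% (detergent screen) or 0.0001% Triton X-100; 5.3 nM AmpC reagent; cpd preinc 15 min RT; nitrocefin (800 uM stock) to start; A480 q20 s × 4 min; Activity was normalised to no-enzyme and no-compound control wells.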
Pf growth 48h – P. falciparum growth inhibition at 48 hours (one generation) | P. falciparum luciferase growth in erythrocytes, 48 h | Potency, µM (top dose mostly 28.7 µM), for inactives: at the top dose activity change, negative = inhibition, actives largely listed as inhibitors | hit rate 5.9% among 310,000 | AID 504832
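Luciferase-expressing P. falciparum in infected erythrocytes (2% hematocrit, 0.1% parasitemia final) in RPMI 1640/0.5% Albumax were exposed to compound for 48 hours at 37 C, 5% CO2; growth read as luminescence.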
AmpC inh detg – blocks E. coli AmpC beta-lactamase in detergent assay; hit rate 0.041% among 370,000; AID 485294; P00811; AmpC hydrolysis of nitrocefin, absorbance 480 nm, 0.01% Triton; Potency, µM (top dose mostly 114 µM), without a hit: at the top dose activity change, negative = inhibition, actives largely listed as inhibitors;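 note: 0% = no-compound wells and -100% = no-enzyme wells; nearly all actives have a fitted effect of over 25% in size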
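20 mM phosphate pH 7.0 + 0.01% (detergent screen) or 0.0001% Triton X-100; 5.3 nM AmpC reagent; cpd preinc 15 min RT; nitrocefin (800 uM stock) to start; A480 q20 s × 4 min; Activity was normalised to no-enzyme and no-compound control wells.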
HCV inhibitor – HCV inhibition; Huh7.5.1 HCVcc-Cre infection, luciferase reporter, 44 h; Potency, µM (titrated, usually from 41.8 µM), inactives show top-dose activity change, negative = inhibition, most hits filed as inhibitors; hit rate 3.4% among 340,000; AID 651820
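HCVcc-Cre virus at an moi near 0.5 was added right after compound to cells cultured 4 h from seeding (1,000 cells/well). Luciferase activity was determined 44 h later, 15 min after substrate addition at RT.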
Pf growth 96h – inhibits malaria parasite growth, 96 h. P. falciparum luciferase reporter growth, 96 h. AID 504834. Potency, µM (series often up to 28.7 µM), for the others: at the highest dose activity change, negative = inhibition, hits mostly inhibitors. hit rate 6.9% among 320,000
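Erythrocytes infected with luciferase-expressing P. falciparum were dispensed at 2% hematocrit and 0.05% parasitemia (final), then incubated with compounds 96 hours at 37 C in 5% CO2. Luminescence after detection reagent addition reported growth.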
* = called active by the depositor; ? = inconclusive; . = not tested or not shown; [ ] = dose if it differs, or a comment. Most compounds without a hit are left out; they make up all but 11% or so of the library. Calls come from the whole dose curve; as a rule, active = well fitted curve in the direction sought with a large enough effect; inconclusive = small, poorly fitted or top-dose-only effect, or another doubt; inactive = no such curve, though single readings can be large; an effect the other way counts as inactive or inconclusive. Unless noted, % is set by controls: 0 for no effect and ±100 for the full control effect; potency is the fitted concentration of half-maximal effect.

SMILES | AMA1 RON2 block | AmpC no deterg | Pf growth 48h | AmpC inh detg | HCV inhibitor | Pf growth 96h
COC(=O)c1c(NC(=O)c2ccccc2)sc(C(N)=O)c1C | 22% | -15% | 14% | 1% | ? | -9%
COc1ccc(N2C(=O)C(CN3CCN(C)CC3)C2c2ccccc2)cc1 (centres undefined) | -3% | 30% | -15% | 4% | 35µM* | 0%
O=c1c2ccccc2c(C=NCCCN2CCOCC2)c(O)n1Cc1ccccc1 | 1% | 161% | 10µM* | ? | -9% | -12%
Cc1ccc2oc(C(=O)Nc3c(C(=O)c4ccc(C)c(F)c4)oc4ccccc34)cc(=O)c2c1 | . | . | . | 2% | . | .
O=C(Nc1cccc(S(=O)(=O)N2CCCCC2)c1)C1CC1 | -7% | -31% | -14% | 1% | 0% | 12%
COc1ccc(C(c2sc3nc(C)nn3c2O)N2CCN(Cc3ccccc3)CC2)cc1OC (centres undefined) | -8% | 116% | ? | ? | 28% | 0.83µM*
O=C(NCCOC(=O)c1ccc(C(=O)OCCNC(=O)c2cccnc2)s1)c1cccnc1 | 3% | -1% | -3% | -6% | 22µM* | 20%
CCOc1cc(CNC(=O)c2cc(-c3ccccc3)n[nH]2)cc(OCC)c1OCC | . | . | . | -10% | . | .
Cc1cccc(C)c1N(CC(O)Cn1c2ccccc2c2ccccc21)S(C)(=O)=O (centres undefined) | 2% | 27% | ? | -12% | ? | .
CCc1cccc(C)c1NC(=O)c1cc(S(=O)(=O)NCc2ccccc2Cl)ccc1F | . | . | . | -8% | . | .
O=C(c1cccs1)N(Cc1cc2ccccc2[nH]c1=O)c1ccccc1 | -6% | -9% | -23% | ? | ? | -26%
Cc1ccc(CNC(=O)Cc2csc(Nc3nc(=S)[nH]c4ccccc34)n2)cc1 | . | -23% | -11% | -5% | . | 84%
CCN(CC(=O)Nc1cc(Cl)ccc1C)c1ncnc2sc(C)c(C)c12 | 6%[11.6 µM] | -5% | ? | ? | 25µM* | ?
COc1ccc(C)cc1NC(=O)C1CCN(S(=O)(=O)c2ccc3c(c2)CCCN3C(C)=O)CC1 | . | . | . | 3% | . | .
O=C(NC12CC3CC(CC(C3)C1)C2)c1ccc([N+](=O)[O-])o1 | 3% | -9% | 5.2µM* | -7% | -5% | ?
CCOC(=O)C1=C(C)NC(=O)NC1c1ccc2c(c1)OCO2 (centres undefined) | 2% | -24% | -28% | 5% | -2% | 7%
CCN1CCCC1CNC(=S)Nc1ccc(C(C)=O)cc1 (centres undefined) | 11% | -19% | 15µM* | ? | -8% | -24%
CN1CCN(C(CNC(=O)C(=O)Nc2ccccc2)c2ccc3c(c2)OCO3)CC1 (centres undefined) | . | . | . | 6% | . | .
Cc1cc(=O)oc2c3c(cc(OCC(=O)NCc4ccncc4)c12)OC(C)(C)CC3 | -3% | 75% | ? | -14% | ? | 10µM*
CCOc1ccc(N(CC(=O)N2CCN(c3ccccc3OC)CC2)S(=O)(=O)c2ccc(C)cc2)cc1 | -21% | 2% | ? | -6% | ? | 12µM*
Cn1c(C(=O)c2ccncc2)cc2ccccc21 | 17% | -5% | 13µM* | -7% | 10% | ?
CN1CCN(CC(O)COc2ccc(Cl)cc2)CC1 (centres undefined) | -2% | -16% | . | -14% | -15% | 20%
Cn1c(=O)cc(SCC(=O)N2CCN(c3ccccc3F)CC2)c2ccc(Cl)cc21 | . | . | . | 5% | . | .
Cc1cc2oc3c(c(=O)c2cc1C)C(c1ccc(F)cc1)N(CCCN1CCOCC1)C3=O (centres undefined) | 0% | 190% | 12µM* | -1% | ? | 10µM*
Cn1c2ccccc2c(=O)c2c(=O)n(-c3ccccc3)c(-c3ccc(C(C)(C)C)cc3)nc21 | -10% | -34% | 1.9µM* | 6% | ? | 2.6µM*
SMILES | AMA1 RON2 block | AmpC no deterg | Pf growth 48h | AmpC inh detg | HCV inhibitor | Pf growth 96h
Cc1cc(NC(=O)c2ccc(C)c([N+](=O)[O-])c2)no1 | 13% | -13% | 41% | 1% | 16% | ?
COc1ccc(N2CCN(c3oc(COc4ccc(Cl)cc4Cl)nc3C#N)CC2)cc1 | 25µM* | -19% | 16% | ? | ? | -1%
CCCC1=NCCn2cccc21 | 11% | 0% | 0% | 1% | -7% | .
CCN1CCC(N2CCN(c3ccc(Cl)cc3)CC2)CC1 | 2% | -9% | -1% | -18% | -19% | 24%
COc1ccc(C(=O)NCCSCc2ccc(C)cc2)cc1 | 0% | -12% | ? | -1% | -1% | ?
Cc1ccnc(NC(=O)c2cc([N+](=O)[O-])cc([N+](=O)[O-])c2)c1 | 0% | -2% | ? | ? | -24% | 11%
CCN(C(=O)Cn1cnc2c1c(=O)n(C)c(=O)n2C)c1ccccc1C | . | . | . | -3% | . | .
CNC(=S)N(CCc1c(C)[nH]c2ccc(C)cc12)Cc1cc(OC)c(OC)c(OC)c1 | -18% | 161% | 0% | -9% | -28% | 10µM*
COc1cc(/C=N/Nc2ccccn2)ccc1OCC(C)C | 13% | -20% | 26% | -2% | 8.9µM* | ?
O=C(Nc1ccsc1C(=O)NC1CCCCC1)c1ccccc1 | -6% | -16% | 7.4µM* | -9% | -4% | ?
Cc1ccccc1N(C(=O)c1snc(C(N)=O)c1N)C(C(=O)NCc1ccccc1)c1ccc(O)cc1 (centres undefined) | -1% | -27% | ? | 0% | 5.6µM* | 35%
CCC(=O)c1ccc(OCC(=O)OCC(=O)c2c(N)n(C)c(=O)n(C)c2=O)cc1 | -5% | 48% | -2% | 1% | 16% | -30%
O=C(N/N=C/c1ccc(OCc2ccc(F)cc2)cc1)c1ccccc1 | -15% | -22% | 1.2µM* | 2% | -10% | -5%
CC(=O)C1=C(O)C(=O)N(c2ccccn2)C1c1ccc(C)cc1 (centres undefined) | -1% | -2% | 4% | 6% | ? | 0.37µM*
